{"source": "PubChem BioAssay", "note": "Calls of active or inactive are those of the source. How the calls were made is not given here.", "data": [{"molecular_target": "Pantothenate synthetase (Mycobacterium tuberculosis (strain ATCC 25618 / H37Rv)) (UniProt P9WIL5)", "sequence (P9WIL5 whole entry, looked up)": "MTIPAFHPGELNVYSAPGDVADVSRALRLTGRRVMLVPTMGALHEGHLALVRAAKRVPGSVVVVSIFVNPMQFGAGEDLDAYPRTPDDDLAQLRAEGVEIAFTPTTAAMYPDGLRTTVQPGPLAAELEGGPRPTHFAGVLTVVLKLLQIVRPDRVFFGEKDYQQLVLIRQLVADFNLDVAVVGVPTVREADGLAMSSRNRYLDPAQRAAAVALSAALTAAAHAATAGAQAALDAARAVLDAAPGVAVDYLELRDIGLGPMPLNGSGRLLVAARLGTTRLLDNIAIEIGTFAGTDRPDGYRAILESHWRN", "experiment": "Coupled enzyme confirmation of inhibitors against recombinant Mtb PanC (AID 375);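 further: 0% = full reaction with vehicle and 100% = no enzyme background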", "conditions": "coupled enzyme assay; at 10 µM, active compounds read high", "values": [{"smiles": "N/C(=N/O)c1nc(N2CCCCC2)nc(N2CCCCC2)n1", "inhibition": "0% (inactive)"}, {"smiles": "CCn1cc(C(=O)NCC2CCCO2)c(=O)c2cc(S(=O)(=O)N(C)C3CCCCC3)ccc21", "note": "(centres undefined)", "inhibition": "5% (inactive)"}, {"smiles": "COc1cccc(NC(=O)C2CCCN(S(=O)(=O)c3cccc4cccnc34)C2)c1", "note": "(centres undefined)", "inhibition": "0% (inactive)"}, {"smiles": "CCOC(=O)N1CCN(S(=O)(=O)c2ccc(OCC)c(C)c2)CC1", "inhibition": "0% (inactive)"}, {"smiles": "CCOC(=O)C1CCCN(C(=O)c2ccc(CS(=O)(=O)c3ccc(Br)cc3)o2)C1", "note": "(centres undefined)", "inhibition": "4% (inactive)"}, {"smiles": "CCCCN(CCCC)CCCOC(=O)c1ccc(N)cc1", "inhibition": "0% (inactive)"}, {"smiles": "CCCC(=O)Nc1nnc(CC(=O)N2CCCC2)s1", "inhibition": "0% (inactive)"}, {"smiles": "O=C(O)[C@@H]1CCCN1c1ncnc2sc3c(c12)CCC3", "inhibition": "6% (inactive)"}, {"smiles": "Cc1ccc(CCNC(=O)C2CCCN2S(=O)(=O)c2ccc3c(c2)CCC(=O)N3)cc1", "note": "(centres undefined)", "inhibition": "6% (inactive)"}, {"smiles": "COC(=O)CSc1nc(C)c(C(C)=O)cc1C#N", "inhibition": "10% (inactive)"}, {"smiles": "CC(C)Cc1nc2oc3c(N4CCN(CCO)CC4)ncnc3c2c2c1CCCC2", "inhibition": "0% (inactive)"}, {"smiles": "CC(=O)Nc1cc(NC(C)=O)cc(C(=O)OCC(=O)N2CC(C)OC(C)C2)c1", "note": "(centres undefined)", "inhibition": "2% (inactive)"}, {"smiles": "COc1ccc(Cn2c(-c3ccco3)nc3oc4ccccc4c(=O)c3c2=O)cc1", "inhibition": "0% (inactive)"}, {"smiles": "COc1ccc(CNc2nc(SCC(=O)NCc3ccco3)nc3ccccc23)cc1", "inhibition": "10% (inactive)"}, {"smiles": "Cc1cccc(NCc2ccccc2O)c1", "inhibition": "3% (inactive)"}, {"smiles": "COc1ccccc1N1CCN(C(=O)CCNS(=O)(=O)c2ccc3c(c2)CCC(=O)N3)CC1", "inhibition": "0% (inactive)"}, {"smiles": "COc1ccc(NC(=O)CN2CCCCC2)cc1", "inhibition": "0% (inactive)"}, {"smiles": "CCCCC[C@H](O)/C=C/[C@H]1C=CC(=O)[C@@H]1C/C=C\\CCCC(=O)O", "inhibition": "0% (inactive)"}, {"smiles": "COc1ccccc1-n1c(SCC(=O)Nc2ccc3c(c2)OCO3)nc2c(c1=O)SCC2", "inhibition": "0% (inactive)"}, {"smiles": "O=C(Nc1ccc(Cl)cc1C(=O)O)c1ccc2c(c1)C(=O)N(Cc1ccco1)C2=O", "inhibition": "0% (inactive)"}, {"smiles": "O=C(Nc1ccc(N2CCCC2)cc1)c1ccc(Br)o1", "inhibition": "0% (inactive)"}, {"smiles": "Cc1occc1C(=O)Nc1cccnc1", "inhibition": "16% (inactive)"}, {"smiles": "CC(C)Cn1c(=O)c(C(=O)Nc2ccccc2S(N)(=O)=O)c(O)c2ccccc21", "inhibition": "0% (inactive)"}, {"smiles": "CCCN1CCN(CCCNC(=O)Cn2ncc3c4ccccc4n(C)c3c2=O)CC1", "inhibition": "3% (inactive)"}, {"smiles": "Cc1cc(C)n(CCCNC(=O)c2ccc3c(c2)NC(=O)CS3)n1", "inhibition": "0% (inactive)"}, {"smiles": "Cc1cc(Oc2ccc(Cl)cc2)nc(-c2ccccc2O)n1", "inhibition": "7% (inactive)"}, {"smiles": "Clc1ccc(Cn2ncc3c(NCc4cccnc4)ncnc32)cc1", "inhibition": "0% (inactive)"}, {"smiles": "CCOC(=O)Cn1c2c(c(=N)c3ccccc31)CCC2", "inhibition": "13% (inactive)"}, {"smiles": "COc1ccccc1NC(=O)N(Cc1ccccc1)c1ccccn1", "inhibition": "6% (inactive)"}, {"smiles": "CCn1c(=O)cc(OCC(=O)NC2CCCCC2)c2ccccc21", "inhibition": "0% (inactive)"}, {"smiles": "CCOC(=O)c1[nH]c2ccccc2c1NC(=O)C(CC)CC", "inhibition": "8% (inactive)"}, {"smiles": "CN(Cc1ccccc1)C(=O)c1ccc2c(c1)OCO2", "inhibition": "0% (inactive)"}, {"smiles": "CCOC(=O)CNC(=O)CSc1nc(N(C)C)nc(N2CCOCC2)n1", "inhibition": "6% (inactive)"}, {"smiles": "O=C1CN(Cc2ccccc2)C(=NCc2ccco2)S1", "inhibition": "0% (inactive)"}, {"smiles": "NCC(O)COc1ccc2c(c1)OCO2", "note": "(centres undefined)", "inhibition": "0% (inactive)"}, {"smiles": "O=C(O)c1ccc(-n2nnnc2Oc2ccccc2C(=O)N2CCOCC2)cc1", "inhibition": "4% (inactive)"}, {"smiles": "CC(=O)c1cccc(N(CC(=O)N2CCCC2)S(C)(=O)=O)c1", "inhibition": "0% (inactive)"}, {"smiles": "O=C(CSc1nnc(Cn2c(=O)sc3ccccc32)n1-c1ccccc1)NCC1CCCO1", "note": "(centres undefined)", "inhibition": "0% (inactive)"}, {"smiles": "Cn1c(CCCNC(=O)c2ccccc2)nc2ccccc21", "inhibition": "2% (inactive)"}]}]}
